# Source: ChEMBL document CHEMBL3988442, “University of Dundee, Small-Polar-MMV Screening Library” (2021)
# System: Trypanosoma cruzi
# Test: Trypanosoma cruzi phosphomannomutase and mannose-1-phosphate guanylyltransferase assay
# Format: functional
# Design: scale not given: direction of the effect not stated beside the values
# Settings: 10 µM
row,SMILES,Percent Effect [%]
1,Cn1ccc(CN2CCC(COC3CCCC3)CC2)cc1=O,2.15
2,CCCC(NC(=O)c1cc(C)ccc1C)c1nnn[nH]1 (stereo not given),7.89
3,NC(=O)C1CCCN(C(=O)c2cnc3c(cnn3C3CCCC3)c2)C1 (stereo not given),12.8
4,Cc1ccc(NC2CCN(C(=O)CN(C)C3CC3)CC2)nn1,-3.79
5,CCCOCC(=O)NC1CCc2nc(C)cn2C1 (stereo not given),-2.04
6,CNC(=O)c1cc2c(nc1NCC(C)C)CCN(S(=O)(=O)C1CC1)CC2,-3.23
7,CC(C)n1cc(S(=O)(=O)N2CCCCC2)cn1,0.393
8,Cc1cccc(N2CCN(C(=O)CN3CCN(CCO)CC3)CC2)c1,3.37
9,CNc1cccc(C2CCCN(C(=O)c3ccncc3)C2)n1 (stereo not given),4.74
10,CCN(CC)C(=O)Cn1ccc2cc(NC(=O)C3CCCO3)ccc21 (stereo not given),6.39
11,Cc1nccn1-c1cc(CNC(=O)C(C)(C)C)ccn1,0.588
12,CCOc1ccc(C(=O)NS(=O)(=O)c2cncc(Br)c2)cc1OC,10.6
13,CC(C)CNC(=O)CN1C=Nc2ccccc2S1(=O)=O,-10.6
14,CC(CNC(=O)N1CCSCC1)Cc1cccs1 (stereo not given),-0.195
15,NS(=O)(=O)CCNC(=O)c1nnn(-c2ccc(F)cc2)c1C1CC1,3.91
16,O=C(NCCOCC(F)(F)F)c1ccc(-c2ccco2)[nH]c1=O,-6.13
17,O=C(NCCO)Nc1cccc(Cl)c1SC(F)F,-3.01
18,Cc1nc(CN2CCCCC2Cn2cncn2)nc2ccccc12 (stereo not given),3.23
19,N#CCSCCCN1CCCN(C(=O)c2ccccc2)CC1,-4.17
20,COC(=O)CCN1CCCC1c1ccccc1Cl (stereo not given),2.04

row,SMILES,Percent Effect [%]
1,Cc1cncc(C2CCCN(C(=O)c3scnc3C)C2)n1 (stereo not given),0.395
2,COCCc1noc(CN2CCN(CC(O)c3ccccc3)CC2)n1 (stereo not given),-1.54
3,O=C(NCc1ccc(F)cc1)N1CCC(C2OCCO2)CC1,-1.66
4,Cc1nn(C)c(C)c1C1CCCN1CC(=O)NC(C1CC1)C1CC1 (stereo not given),4.25
5,Cn1ccc(C(=O)NC2CCC23CCN(C(=O)c2ccncc2)CC3)c1 (stereo not given),-3.17
6,CN(CC(=O)N1CCN(c2ncccn2)CC1)c1ccc(Cl)cn1,5.79
7,Cc1ncsc1CN1CC[C@H]2OCC[C@@]2(C(=O)NC(C)C)C1,-3.25
8,Cc1nc(C)n(CC2CCCN(CCCOc3ccccc3)C2)n1 (stereo not given),-0.718
9,Cc1csc(CNC(=O)N(C)Cc2cnn(C)c2)n1,4.18
10,Cc1noc(-c2ccc(N3CCCC(C(=O)N4CCSCC4)C3)nc2)n1 (stereo not given),-3.92
11,CC(=O)NCCNC(=O)CN1CCN(Cc2nccn2C)C(C)C1 (stereo not given),-0.836
12,COc1ccc(CNC2CCN(CCc3ccncc3)CC2)cc1O,5.27
13,O=C1[C@@H]2CCN(Cc3ccoc3)C[C@@H]2OCCN1Cc1cccnc1,-2.76
14,Cc1nccn1-c1cc(CNC(=O)CCNC(=O)C2CCCC2)ccn1,6.63
15,Cc1nn(C)cc1CN1CCC(C2Nc3ccccc3S(=O)(=O)N2)CC1 (stereo not given),-1.78
16,O=C(N[C@@H]1CN(Cc2ccc3c(c2)OCO3)[C@@H]2CCCO[C@@H]21)C1CC1,-5.99
17,CC(C)c1nnc2n1CCN(Cc1csc(CC(=O)N(C)C)n1)C2,-4.7
18,COc1ccc(NC(=O)NCC(O)c2ccc(F)cc2F)c(OC)c1 (stereo not given),-4.41
19,Cc1ccc(Cl)cc1C(=O)N1CCC2(CC1)c1ccccc1[C@@H](N)[C@@H]2O,9.85
20,Cc1cc(C)n(CC2CCCN2C(=O)c2ccc3c(c2)nnn3C)n1 (stereo not given),-2.94
